A short description of assay [1]: growth inhibition of DIPG glioma cells, dose response, cell-based, SU-DIPG-XVII, MIPE5.0, CellTiter-Glo, qHTS (AID 1347060).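 For AC50: cells exposed to compound for 48 hours before viability readout.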 The settings on record: SU-DIPG-XVII viability, CellTiter-Glo ATP luminescence. (In general: Cellular ATP, detected with luciferase, serves as a proxy for viable cell number.)
Assay [2] can be described thus: growth inhibition of DIPG glioma cells, dose response, cell-based, SU-DIPG-XIII, MIPE5.0, CellTiter-Glo, qHTS (AID 1347064; cut-off not given, nearly all actives have AC50 up to about 23 µM;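 for AC50: cells exposed to compound for 48 hours before the viability read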). Particulars: SU-DIPG-XIII viability, CellTiter-Glo ATP luminescence.
Assay [3] can be described thus: viability loss in pontine glioma line – cell-based, SU-DIPG-XXV, MIPE5.0, CellTiter-Glo, qHTS, dose response (AID 1347065).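 Note: cells exposed to compound for 48 hours before ATP readout.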 Particulars: CellTiter-Glo ATP luminescence.
Assay [4] is described as follows: SU-DIPG-XXV glioma cell viability, MIPE5.0 library, qHTS (AID 1347068; cut-off not given, nearly all actives have IC50 up to about 30 µM;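 for IC50: cells exposed to compound for 48 hours before viability readout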). A general note: Quantitative high-throughput screening tests each substance at several concentrations.
Assay [5] is described as follows: JHH-DIPG-1 glioma cell viability, MIPE5.0 library, CellTiter-Glo luminescence, qHTS (AID 1347067).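 Note: cells exposed to compound for 48 hours before readout.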 Particulars: JHH-DIPG-1 glioma viability, CellTiter-Glo ATP luminescence.
Assay [6] can be described thus: sensitizers of A549 cells to miR-34 induction, primary screen, imaging, A549 dox-inducible miR-34, nuclei and caspase counts (AID 1347080;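 active = compounds whose cell count with miR-34 switched on is under 0.7 times the count with it off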). Particulars: A549 miR-34 inducible, Hoechst nuclei count, 48 h.
The nature of assay [7]: survival rescue of mitochondrial mutant cells in low glucose, primary screen, MELAS cybrids, Rieske KO mouse fibroblasts, CellTiter-Glo (AID 1508586;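 active = mean z-score across replicates of 1.96 or higher in either the MELAS or the Rieske mutant cell line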;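 note: z relative to plate mean and SD of compound and empty wells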).
Setting [8] is: stronger effect = lower value, cell number ratio, induced over uninduced.
[9] abbreviates: measured here: relative caspase fold change +Dox/-Dox.
Where [10] appears, read: measured here: total cells with miR-34 induction, stronger effect = lower value.
Setting [11] is: measured here: total cells without miR-34 induction.
Setting [12] is: MELAS cybrid survival, CellTiter-Glo 48 h, stronger effect = higher value.
Setting [13] is: Rieske KO mouse fibroblast survival, CellTiter-Glo 72 h.

Each structure is given as a SMILES string. Values joined by “and” are separate entries in the source; they are usually repeats but may differ in a detail not shown here. Equal values may be shown once. Results filed as inconclusive are left out. Active and inactive are the calls of the source. Unless noted, no cut-off is given here; in the data, nearly all actives have AC50 up to about 26 µM.

The values below come from PubChem BioAssay.

For `Cc1ccc(Nc2ncc3c(n2)N(C)C(=O)N(c2cc(NC(=O)c4cccc(C(F)(F)F)c4)ccc2C)C3)cn1`, the AC50 in assay [1] was 105 nM (active); in assay [2], 74.2 nM (active); in assay [3], 11.8 nM (active). In assay [4], the IC50 is 74.2 nM (active).
On to `C=CC(=O)N1CC/C(=C\c2ccc(F)c([N+](=O)[O-])c2)C(=O)/C(=C/c2ccc(F)c([N+](=O)[O-])c2)C1`, for which the AC50 in assay [1] is 74.2 nM (active); in assay [2], 59 nM (active); in assay [3], 93.4 nM (active). Also, in assay [4], the IC50 was 186 nM (active).
For `C[C@@H](c1ccc2nccn2c1)n1nnc2ncc(-c3cnn(C)c3)nc21`, the result in assay [1], in assay [2], in assay [3] and in assay [4] was inactive.
Regarding `COc1ncc(-c2ccc3c(Nc4cc(Oc5cc(F)cc(F)c5)cc(C(=O)O)c4)c(S(=O)(=O)NC4CC4)cnc3c2)c(OC)n1`, the call in assay [1], in assay [2], in assay [3] and in assay [4] was inactive.
In the case of `CC(=O)Nc1ccc(C(=O)NC(C)(C)C)cc1`, the result in assay [1], in assay [2] and in assay [5] was inactive.
Turning to `Fc1ccc(-c2nc(-c3ccccc3F)[nH]c2-c2ccncc2)cc1`, the outcome in assay [1], in assay [2], in assay [5] and in assay [4] was inactive.
Regarding `CC(C)N(C[C@H]1O[C@@H](n2cnc3c(N)ncnc32)[C@H](O)[C@@H]1O)C1CC(CCc2nc3ccc(C(C)(C)C)cc3[nH]2)C1` (stereo not given in full), the compound was classed as inactive in assay [1], in assay [2], in assay [5] and in assay [4].
Turning to `O=[N+]([O-])c1ccc(-c2nc(-c3ccc(F)cc3)c(-c3ccncc3)[nH]2)cc1`, the AC50 is 26300 nM (active) in assay [1], 18600 nM (active) in assay [2] and 26300 nM (active) in assay [3]. The call in assay [4] was inactive. The fold change was 1.15 (inactive) and 0.939 (inactive) in assay [6] (setting [8]); 1.13 and 1.14 in assay [6] (setting [9]). In addition, the cell count was 4420 and 5750 in assay [6] (setting [10]); 3850 and 6120 in assay [6] (setting [11]).
Consider `CC(C)=CCC[C@](C)(O[C@@H]1O[C@H](CO[C@@H]2O[C@H](CO)[C@@H](O)[C@H](O)[C@H]2O)[C@@H](O)[C@H](O)[C@H]1O)[C@H]1CC[C@]2(C)[C@@H]1[C@H](O)C[C@@H]1[C@@]3(C)CC[C@H](O[C@@H]4O[C@H](CO)[C@@H](O)[C@H](O)[C@H]4O[C@@H]4O[C@H](CO)[C@@H](O)[C@H](O)[C@H]4O)C(C)(C)[C@@H]3CC[C@]12C`, for which the compound was called inactive in assay [1], in assay [2], in assay [5] and in assay [4].
For `c1cc(-c2cnn3cc(-c4ccc(N5CCNCC5)cc4)cnc23)c2cccnc2c1`, the AC50 was 7420 nM (active) in assay [1], 6610 nM (active) in assay [2] and 7420 nM (active) in assay [3]. In addition, in assay [4], the IC50 was 9340 nM (active). The fold change in assay [6] (setting [8]) was 1.02 (inactive); in assay [6] (setting [9]), 0.321. Moreover, the cell count was 216 in assay [6] (setting [10]) and 212 in assay [6] (setting [11]). The results for the z-score in assay [7] (setting [12]) and in assay [7] (setting [13]) were 1.7 (inactive) and 0.379, respectively.
As to `C[C@H](NC(=O)C(=O)Nc1ccccc1C(C)(C)C)C(=O)N[C@@H](CC(=O)O)C(=O)COc1c(F)c(F)cc(F)c1F`, the compound was called inactive in assay [1] and in assay [4]. Besides, the AC50 is 16600 nM (active) in assay [2] and 2950 nM (active) in assay [5].
Consider `CC(C)(O)c1coc(S(=O)(=O)NC(=O)Nc2c3c(cc4c2CCC4)CCC3)c1`, for which the compound was classed as inactive in assay [1], in assay [2], in assay [3] and in assay [4].
Consider `CN1C(N)=N[C@](C)(c2cc(NC(=O)c3ccc(F)cn3)ccc2F)CS1(=O)=O`, for which the outcome in assay [1], in assay [2], in assay [5] and in assay [4] was inactive.
Turning to `CNC(=O)c1ccc2c(C(=Nc3cccc(CN(C)C)c3)c3ccccc3)c(O)[nH]c2c1`, the compound was classed as inactive in assay [1], in assay [2], in assay [5] and in assay [4]. The fold change in assay [6] (setting [8]) is 0.967 (inactive); in assay [6] (setting [9]) it was 0.894. The cell count in assay [6] (setting [10]) is 7720; in assay [6] (setting [11]) it was 7990. In addition, the results for the z-score in assay [7] (setting [12]) and in assay [7] (setting [13]) were -0.483 (inactive) and -0.984, respectively.
As for `COc1ccc2c(C(=S)N(C)CC(=O)O)cccc2c1C(F)(F)F`, the compound was called inactive in assay [1], in assay [2], in assay [5] and in assay [4].

The AC50 is the concentration at which the activity in the assay is half-maximal. For orientation: IC50 means the midpoint of a concentration-inhibition curve.
